Data on 40 compounds can be found in PubChem BioAssay (NCATS).

SMILES strings stand for the structures. Records with an inconclusive call do not appear. Where a call stands in place of a potency, no number is given. Active and inactive are the calls of the source. Calls follow the shape of the dose curve; as a rule, active = well fitted inhibition curve with a large enough effect; inconclusive = small, poorly fitted or top-dose-only effect; inactive = flat fitted curve, though single readings scatter.

The test concerns CRL-7250. Nature of the test: qHTS assay to identify novel small-molecules to repurpose for Merkel cell carcinoma treatment (AID 1296009). Also: nearly all actives have a fitted effect of over 60% in size. Particulars: MCC and control cell lines, CellTiter-Glo viability, 72 h; series mostly up to 92 µM. In a few lines:
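Cell viability measured by CellTiter-Glo following 72 hr compound treatment at 37 degree celsius, with NPC and MIPE libraries tested in 8- and 11-point concentration series.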
On the technique in general: Quantitative high-throughput screening tests each substance at several concentrations.
For the compound `CC(=O)OC[C@@]12[C@H](O)C[C@]3(C)C(=CCC4[C@@]5(C)CC[C@H](O[C@@H]6O[C@H](C(=O)O)[C@@H](O[C@@H]7O[C@H](CO)[C@@H](O)[C@H](O)[C@H]7O)[C@H](O)[C@H]6O[C@@H]6O[C@H](CO)[C@@H](O)[C@H](O)[C@H]6O)[C@](C)(CO)C5CC[C@]43C)[C@@H]1CC(C)(C)[C@@H](OC(C)=O)[C@@H]2O` (stereo not given in full), the outcome was “inactive [at 9.27 µM]”.

Regarding `CCc1cc(CC[C@]2(C3CCCC3)CC(O)=C(Cc3nc4nc(C)cc(C)n4n3)C(=O)O2)cc(CC)n1`, the Potency result is “inactive”. On to `Cc1cc(CO)c(O)c(C(=O)CC2CC(=O)NC(=O)C2)c1`, for which the Potency result is “inactive”. Same read-out and setting: in the case of `CC(=O)NC(CCC(=O)O)C(=O)NCCc1ccc(O)cc1` (stereo not given) it was “inactive”; in that of `CC12CC34C=CC(=O)C(C)(CCC(=O)O)C3C(CC1C4)O2` (stereo not given), “inactive”; in that of `O=C(Nc1ccccc1-c1cn2c(CN3CCNCC3)csc2n1)c1ccc2ccccc2n1`, “inactive”. Regarding `CC(C)C[C@H](CC(=O)NO)C(=O)N[C@H](C(=O)N[C@@H](C)C(=O)NCCN)C(C)(C)C`, the outcome is “inactive [at 9.27 µM]”.

Regarding `CCCC(=O)Nc1cccc(NC(=O)c2ccccc2Br)c1`, the Potency entry is “inactive”.

`CC(C)=C1CC2C(CCC2(C)O)C(C)(O)CC1=O` (stereo not given): the Potency result is “inactive”. Regarding `CC(C)=CCCC1(C)Oc2cc3c(c4c2C2C(O4)C(C)(O)CCC21)CN(C(CCC(=O)O)C(=O)O)C3=O` (stereo not given), the Potency result was “inactive”. On the same count and under the same terms, then `Cc1ccc(Cc2c(C)nc3nc(SCC(=O)NCCN4CCNCC4)nn3c2C)cc1`, with “inactive”. Same read-out and setting: then `CCC/C=C1\OC(=O)C2=C1CCC(O)C2O` (stereo not given), with “inactive”. As for `CC(C/C=C/C(C)(C)O)C1CCC(C)(O)C(O)C1` (stereo not given), the Potency result is “inactive”. Still for that read-out and setting: in the case of `C[C@@H]1C(=O)OC[C@H]2C(C(=O)O)=C[C@@H]3CC(C)(C)C[C@]312` it was “inactive”; in that of `Cn1c(=O)c2nc(/C=C/c3cccc(Cl)c3)n(C)c2n(C)c1=O`, “inactive”. Consider `C1=Cc2ccccc2C(=C2CCN(CCCCc3nn[nH]n3)CC2)c2ccccc21`, for which the Potency entry was “inactive”. The same measure, in the same setting: in the case of `COc1cccc(OC)c1-c1nc(C(=O)N[C@@H](CC(C)C)C(=O)O)cn1-c1ccnc2cc(Cl)ccc12` it was “inactive”; in that of `NC(N)=NCCC[C@H](NC(=O)c1sccc1NS(=O)(=O)c1cccc2nsnc12)C(=O)O`, “inactive”.

`Cn1c2ccc(NC(=O)c3ccccc3)cc2c(=O)n2nc(C(=O)O)cc12`: the Potency entry is “inactive”.

`C[C@@H]1O[C@@H](O[C@H]2[C@H](O)[C@@H](O)[C@H](OC(=O)[C@]34CCC(C)(C)C[C@H]3C3=CCC5[C@@]6(C)CC[C@H](O[C@@H]7O[C@H](C(=O)O)[C@@H](O)[C@H](O)[C@H]7O)C(C)(C)C6CC[C@@]5(C)[C@]3(C)CC4)O[C@@H]2CO)[C@H](O)[C@H](O)[C@H]1O` (stereo not given in full): the outcome was “inactive [at 9.27 µM]”. Take `CC(CCO)CCC1C2(C)CCCC(C)(C)C2CC[C@@]1(C)O` (stereo not given in full): the Potency result was “inactive”. Same read-out and setting: then `CCC(C)C(=O)O[C@@H]1[C@@H](O)[C@@H](O[C@H]2O[C@H](CO)[C@@H](O)[C@H](O)[C@H]2O)O[C@H](CO)[C@H]1O` (stereo not given in full), with “inactive”; and `CC/C=C\C(O)C(O)C1=C(C)C(=O)C2(O1)C(=O)NC(OC)(C(=O)c1ccccc1)C2O` (stereo not given), with “inactive”.

For the compound `CC1=CC2/C=C(\C)CCC(O)C(=O)C(O)CC(=O)C23C(=O)NC(CC(C)C)C3C1C` (stereo not given), the Potency result was “inactive”. Still for that read-out and setting: then `COc1cc(O)c2c(c1)C1(OC2=O)C(C)=CC(=O)C1O` (stereo not given), with “inactive”; and `CC1=C2CC(=O)C(C)CC/C=C(\C)CC2OC1=O` (stereo not given), with “inactive”; and `CCC(C)/C=C(C)/C=C/C1=CC2=C(Cl)C(=O)C(C)(OC(C)=O)C(=O)C2=CN1C1CCCCN(C(CCC(N)=O)C(=O)O)C1=O` (stereo not given), with “inactive”. As to `CCC1OC(=O)C(C)CC(C)C(=O)/C(C)=C/C(C)C(=O)/C=C/C1(C)O` (stereo not given), the Potency entry is “inactive”.

On to `O=C(Nc1ccc2[nH]ncc2c1)C1CCC1`, for which the Potency entry is “inactive”.

On to `C[C@H](NCc1ccc(OCc2ccccc2F)cc1)C(N)=O`, for which the Potency result was “inactive”. Same read-out and setting: then `Cc1cc(-c2ncc(-c3cccnc3)cc2/C=C/c2ccccc2)cnc1-c1cccnc1`, with “inactive”; and `C[C@@H]1[C@H]2[C@H](O[C@@H]3O[C@H](CO)[C@@H](O)[C@H](O)[C@H]3O)OC=C(C(=O)O)[C@H]2C[C@@H]1O`, with “inactive”; and `COC(=O)c1cc(OC)c(O[C@@H]2O[C@@H](C)[C@H](O)[C@@H](O)[C@H]2O)c(OC)c1`, with “inactive”. As to `CC1(C)CC[C@]2(C(=O)O)CC[C@]3(C)C(=CCC4[C@@]5(C)C[C@@H](O)[C@H](O)[C@@](C)(CO)C5[C@H](O)C[C@]43C)[C@@H]2C1` (stereo not given in full), the Potency entry is “inactive”. Take `CC(=O)OC[C@]1(O)[C@H]2[C@H](OC(=O)CC(C)C)OC=C(CO[C@@H]3O[C@H](CO)[C@@H](O)[C@H](O)[C@H]3O)[C@H]2C[C@@H]1O`: the Potency entry is “inactive”. Take `CC(F)(F)CN1CCOc2c(nn(-c3ccccc3Cl)c2-c2ccc(Cl)cc2)C1=O`: the Potency result is “inactive”. Same read-out and setting: then `Nc1ncnc2c1ncn2CCNCCCCCO`, with “inactive”; and `CC1CCCCCCCc2cc(O)cc(O)c2C(=O)O1` (stereo not given), with “inactive”; and `C[C@]1(O)CC[C@@H]2C(C(=O)O)=CO[C@@H](O[C@@H]3O[C@H](COC(=O)/C=C/c4ccc(O)c(O)c4)[C@@H](O)[C@H](O)[C@H]3O)[C@@H]21`, with “inactive”.

For `CCC(CC)C(=O)Nc1sc2c(c1C#N)CCC(C(C)(C)CC)C2` (stereo not given), the Potency entry was “inactive”.
